Measurements from PubChem BioAssay.
A number with no mark means an inactive call. For some assays here: Results with a measured potency or affinity are listed apart. Calls of active or inactive are those of the source. Unless noted, the rule behind the calls is not given here.

Assays:
[1] = antimalarial activity against Dd2 strain (AID 2302;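 active = growth inhibition above 50% at the single 2 µM test dose, taken to imply half-maximal potency below 2 µM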;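 note: 0% = DMSO untreated growth and 100% = chloroquine plus artemisinin killed control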); settings: P. falciparum Dd2 in RBCs, LDH growth readout, 72 h; at 2 µM; active compounds read high
[2] = human hepatoma cell viability loss – ATP luminescence, cytotoxicity control for P. falciparum antimalarial project, primary screen (AID 2303;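 active = inhibition above 50%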;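 note: 0% = DMSO wells and 100% = digitonin-killed cells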); settings: HepG2 viability, 24-48 h, at 10 µM, active compounds read high
[3] = molecular target: L-lactate dehydrogenase (Plasmodium falciparum (isolate CDC / Honduras)) (UniProt Q27743); experiment: PfLDH activity inhibition – cell lysate, 3D7 strain, counter-screen for P. falciparum growth inhibition project (AID 2304);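 note: 0% = vehicle and 100% = reference inhibitor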; settings: P. falciparum 3D7 crude extract, LDH APAD/NBT absorbance; at 2 µM; active compounds read high
Chain of L-lactate dehydrogenase (Plasmodium falciparum (isolate CDC / Honduras)) (Q27743 whole entry, looked up): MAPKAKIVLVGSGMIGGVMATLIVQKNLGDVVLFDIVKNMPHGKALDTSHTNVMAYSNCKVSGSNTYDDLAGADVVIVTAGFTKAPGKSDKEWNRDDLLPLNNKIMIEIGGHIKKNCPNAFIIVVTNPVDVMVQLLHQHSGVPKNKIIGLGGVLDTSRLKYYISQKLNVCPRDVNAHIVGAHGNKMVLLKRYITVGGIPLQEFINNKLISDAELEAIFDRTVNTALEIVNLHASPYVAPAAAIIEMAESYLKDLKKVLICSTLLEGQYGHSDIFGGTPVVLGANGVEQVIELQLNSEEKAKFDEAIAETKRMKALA

[4] = inhibition of 3D7 malaria parasite growth – strain 3D7 (AID 2306);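 note: 0% = DMSO wells and 100% = chloroquine plus artemisinin control wells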; settings: P. falciparum 3D7 erythrocytic growth, LDH absorbance, 72 h; at 2 µM; active compounds read high
[5] = molecular target: Calcium-dependent protein kinase 1 (Plasmodium falciparum (isolate 3D7)) (UniProt P62344); experiment: PfCDPK1 kinase inhibitors, biochemical, TCAMS library (AID 1159585; cut-off not given, nearly all actives have IC50 up to about 0.98 µM;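 note: inhibitors leave more ATP so luminescence rises with inhibition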); settings: recombinant PfCDPK1, Kinase-Glo ATP depletion luminescence
Chain of Calcium-dependent protein kinase 1 (Plasmodium falciparum (isolate 3D7)) (P62344 whole entry, looked up): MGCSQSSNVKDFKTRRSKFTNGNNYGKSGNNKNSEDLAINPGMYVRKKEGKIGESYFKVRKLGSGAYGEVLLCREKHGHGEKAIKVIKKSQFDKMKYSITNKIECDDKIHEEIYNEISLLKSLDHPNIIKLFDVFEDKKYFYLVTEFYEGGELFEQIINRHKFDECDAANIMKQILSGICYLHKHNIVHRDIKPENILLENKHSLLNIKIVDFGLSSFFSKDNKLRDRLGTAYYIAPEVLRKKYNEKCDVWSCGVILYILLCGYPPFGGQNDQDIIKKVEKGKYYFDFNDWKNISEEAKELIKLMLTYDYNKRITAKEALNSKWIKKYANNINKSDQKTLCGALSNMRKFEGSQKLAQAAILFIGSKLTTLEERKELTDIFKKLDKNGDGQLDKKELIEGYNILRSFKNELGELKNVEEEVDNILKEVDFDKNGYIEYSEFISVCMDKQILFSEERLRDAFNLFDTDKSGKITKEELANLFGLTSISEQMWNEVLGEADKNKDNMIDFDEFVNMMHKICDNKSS

[6] = molecular target: Plasmodium falciparum protein kinase 6 (PK6, PF3D7_1337100) (UniProt Q8IDW1); experiment: PfPK6 kinase inhibitors, biochemical, TCAMS library (AID 1159586); settings: recombinant PfPK6, Kinase-Glo ATP depletion luminescence
Chain of Plasmodium falciparum protein kinase 6 (PK6, PF3D7_1337100) (Q8IDW1 1-305): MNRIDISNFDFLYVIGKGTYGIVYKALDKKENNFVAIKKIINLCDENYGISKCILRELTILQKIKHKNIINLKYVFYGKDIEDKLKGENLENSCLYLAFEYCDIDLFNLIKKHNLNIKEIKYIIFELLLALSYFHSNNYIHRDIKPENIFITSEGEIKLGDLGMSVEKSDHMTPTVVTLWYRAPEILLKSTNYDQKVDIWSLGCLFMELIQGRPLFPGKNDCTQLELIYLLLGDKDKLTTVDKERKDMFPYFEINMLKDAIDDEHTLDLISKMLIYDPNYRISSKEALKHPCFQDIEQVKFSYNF

[7] = molecular target: Protein kinase 7 (PK7), Plasmodium falciparum 3D7 (PF3D7_0213400) (UniProt Q7YTF7); experiment: inhibition of Plasmodium PK7 catalytic activity – biochemical, TCAMS antimalarial set, Kinase-Glo luminescence (AID 1159587); settings: recombinant PfPK7, Kinase-Glo ATP depletion luminescence
Chain of Protein kinase 7 (PK7), Plasmodium falciparum 3D7 (PF3D7_0213400) (Q7YTF7 1-343): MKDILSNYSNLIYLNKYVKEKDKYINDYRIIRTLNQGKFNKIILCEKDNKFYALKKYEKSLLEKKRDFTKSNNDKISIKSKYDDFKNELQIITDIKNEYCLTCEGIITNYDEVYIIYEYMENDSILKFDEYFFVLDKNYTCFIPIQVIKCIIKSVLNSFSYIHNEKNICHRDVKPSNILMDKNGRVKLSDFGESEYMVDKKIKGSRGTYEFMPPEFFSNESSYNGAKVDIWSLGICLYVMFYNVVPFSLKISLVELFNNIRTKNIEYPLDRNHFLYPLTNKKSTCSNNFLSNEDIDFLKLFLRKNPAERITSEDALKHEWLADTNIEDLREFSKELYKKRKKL

[8] = molecular target: Calcium-dependent protein kinase 4 (Plasmodium falciparum (isolate 3D7)) (UniProt Q8IBS5); experiment: PfCDPK4 kinase inhibitors, biochemical, TCAMS library (AID 1159588; cut-off not given, nearly all actives have IC50 up to about 0.91 µM); settings: recombinant PfCDPK4, Kinase-Glo ATP depletion luminescence
Chain of Calcium-dependent protein kinase 4 (Plasmodium falciparum (isolate 3D7)) (Q8IBS5 whole entry, looked up): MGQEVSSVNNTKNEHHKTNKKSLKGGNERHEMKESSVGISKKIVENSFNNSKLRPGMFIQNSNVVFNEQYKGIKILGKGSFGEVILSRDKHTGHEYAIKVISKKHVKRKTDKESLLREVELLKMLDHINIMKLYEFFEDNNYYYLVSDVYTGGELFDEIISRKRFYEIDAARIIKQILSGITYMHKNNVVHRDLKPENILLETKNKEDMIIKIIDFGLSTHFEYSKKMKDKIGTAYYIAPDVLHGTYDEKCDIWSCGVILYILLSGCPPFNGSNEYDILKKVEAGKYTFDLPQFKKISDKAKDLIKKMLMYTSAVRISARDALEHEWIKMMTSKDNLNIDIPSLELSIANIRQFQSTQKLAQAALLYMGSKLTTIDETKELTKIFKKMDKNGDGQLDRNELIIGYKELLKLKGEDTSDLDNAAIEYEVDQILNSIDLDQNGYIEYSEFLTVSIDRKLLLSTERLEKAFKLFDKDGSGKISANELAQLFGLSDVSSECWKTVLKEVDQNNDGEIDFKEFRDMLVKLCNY

| Structure (SMILES) | growth inhibition [1] | inhibition [2] | inhibition [3] [%] | growth inhibition [4] | outcome [5] | outcome [6] | outcome [7] | outcome [8] |
| --- | --- | --- | --- | --- | --- | --- | --- | --- |
| CC(C)(C)c1ccc(Cn2nc(C(=O)N3CCN(C(=O)C4CCCO4)CC3)c3ccccc32)cc1 (stereo unspecified) | 83% (active) | -2% | -3 | 90% (active) | inactive | inactive | inactive | inactive |
| CC[C@H]1C[N+]2([O-])CC[C@@H]1C[C@H]2[C@H](O)c1cc(-c2ccccc2)nc2ccc(OC)cc12 | 97% (active) | -11% | 0 | 99% (active) | inactive | inactive | inactive | inactive |
| CC(=O)Nc1ccc(OCCN(CC(F)(F)F)c2ccc(C#N)cc2C(F)(F)F)cc1 | 83% (active) | -1% | 1 | 81% (active) | inactive | inactive | inactive | inactive |
| C[C@@H](NC(C)(C)C)[C@H](O)c1ccc(Cl)c(C(F)(F)F)c1 | 97% (active) | -1% | -6 | 97% (active) | inactive | inactive | inactive | inactive |
| CCOc1ccc(CN(CCc2ccc3c(c2)OCO3)Cc2cc(OC)ccc2O)cc1 | 88% (active) | 3% | -4 | 96% (active) | inactive | inactive | inactive | inactive |
| CN(C)c1cccc(NC(=O)NC2N=C(c3ccccc3)c3ccccc3N(CC(=O)N(C)c3ccccc3)C2=O)c1 (stereo unspecified) | 80% (active) | 1% | 4 | 99% (active) | inactive | inactive | inactive | inactive |
| CC(C)/C(=C(/F)CN1C(=O)C(NC(=O)c2cc3ccccc3[nH]2)C(=O)N(c2ccccc2)c2ccccc21)c1ccccc1 (stereo unspecified) | 82% (active) | 7% | -2 | 98% (active) | inactive | inactive | inactive | inactive |
| CCCC(=O)c1c(O)c2ccccc2oc1=O | 1% | 11% | -5 | 93% (active) | inactive | inactive | inactive | inactive |
| CO/C(=C\C=C\c1cc2cc(Cl)c(Cl)cc2[nH]1)C(=O)N[C@H]1CN2CCC1CC2 | 36% | 43% | -2 | 82% (active) | inactive | inactive | inactive | inactive |
| COc1cc(C=CC(=O)N2CCC(CN3CCC(c4c[nH]c5ccccc45)CC3)CC2)ccc1O | 25% | 11% | -3 | 82% (active) | inactive | inactive | inactive | inactive |
| COc1ccc(C(=O)[C@H]2C[C@@H]2CN2CC=C(c3c(C)[nH]c4ccccc34)CC2)cc1 | 94% (active) | 16% | -6 | 96% (active) | inactive | inactive | inactive | inactive |
| CCCCCCCc1cc(O)c2c3c(c(=O)oc2c1)CN(C)CC3 | 100% (active) | -5% | 3 | 97% (active) | inactive | inactive | inactive | inactive |
| CN1[C@@H]2CC[C@H]1c1cc(NC(=O)c3cc(-c4ccc(Cl)cc4)cs3)ccc12 | 35% | 62% (active) | -2 | 90% (active) | inactive | inactive | inactive | inactive |
| CCCCCCCc1cc(=O)c2ccccc2[nH]1 | 94% (active) | 5% | 1 | 96% (active) | inactive | inactive | inactive | inactive |
| Cn1cc(CN2CCC(CCOC(c3ccccc3)c3ccccc3)CC2)cn1 | 100% (active) | 27% | -5 | 99% (active) | inactive | inactive | inactive | inactive |
| Cn1nc(-c2ccc(S(=O)(=O)N3CCC(CN4CCC(c5c[nH]c6ccccc56)CC4)CC3)s2)cc1C(F)(F)F | 48% | 16% | -6 | 93% (active) | inactive | inactive | inactive | inactive |
| Cc1ccc(C)c(N2CCN(Cc3ccccc3O)CC2)c1 | 90% (active) | 11% | 5 | 100% (active) | inactive | inactive | inactive | inactive |
| Cc1[nH]c2ccc([N+](=O)[O-])cc2c1C1=CCN(C)CC1 | 68% (active) | 6% | 4 | 86% (active) | inactive | inactive | inactive | inactive |
| CCCCNC(c1ccc(Cl)cc1)C(O)c1ccc(Cl)cc1 (stereo unspecified) | 98% (active) | 13% | 4 | 99% (active) | inactive | inactive | inactive | inactive |
| Cc1cc(NC(=O)[C@@H](Nc2ccc(C#N)c3ccccc23)C2CCCCC2)ccc1F | 83% (active) | 10% | 0 | 95% (active) | inactive | inactive | inactive | inactive |
| Cc1cc(O)cc2c(C3CCN(CC4CCN(C(=O)/C=C/c5ccc(Cl)c(Cl)c5)CC4)CC3)c[nH]c12 | 100% (active) | 33% | 3 | 101% (active) | inactive | inactive | inactive | inactive |
| COC(=O)c1ccc(CC(C)NCC(O)c2cccc(C(F)(F)F)c2)cc1F (stereo unspecified) | 47% | 1% | 7 | 82% (active) | inactive | inactive | inactive | inactive |
